One may read the AC50 as the midpoint of the concentration-response curve, whichever way the signal moves.

Our source for the AC50 and outcome values is PubChem BioAssay (EPA / NIEHS).

For test [1], the system named is frog Estrogen Receptor (ER2), gene 100174814. Description: ATG_frER2_XSP2: Attagene TRANS-FACTORIAL Multi-Species (XSP2) HepG2 Assay for frog Estrogen Receptor (ER2) (AID 2283828). The method, boiled down:
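Human liver HepG2, transient MRTU transfection (TRANS format, exogenous NR–Gal4). 24 h cpd exposure. Total RNA → RT → PCR → FAM label → HpaI cut → CE. Positive direction vs DMSO.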

Test [2] deals with Peroxisome proliferator-activated receptor gamma (Homo sapiens) (UniProt P37231). Description: ATG_hPPARg_XSP2: Attagene TRANS-FACTORIAL Multi-Species (XSP2) HepG2 Assay for human Peroxisome Proliferator-activated Receptor gamma (PPARg) (AID 2283829).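 Also: actives raise reporter mRNA above DMSO so AC50 reflects PPARg activation.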 The method, boiled down: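 HepG2 cells transiently transfected with multiplexed GAL4-UAS reporter units for chimeric NR-Gal4 receptors, dosed 24 h. Reporter mRNA quantified by RT-PCR, 6-FAM labeling, HpaI digestion and capillary electrophoresis; gain-of-signal fitted against DMSO baseline.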

Test [3] has as its target mouse Peroxisome Proliferator-activated Receptor gamma (PPARg), Pparg (gene 19016) (UniProt P37238). In words: ATG_mPPARg_XSP2: Attagene TRANS-FACTORIAL Multi-Species (XSP2) HepG2 Assay for mouse Peroxisome Proliferator-activated Receptor gamma (PPARg) (AID 2283830).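 Also: hits are gains in reporter mRNA above DMSO so AC50 marks activation.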 A digest of the protocol:
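HepG2 cells transiently transfected with GAL4-UAS reporter units for chimeric NR-Gal4 proteins including mouse PPARg, exposed 24 h; medium contained 3 nM 6-alpha-fluorotestosterone and 1.5 nM norgestrel. Reporter mRNA quantified by RT-PCR, HpaI digestion and capillary electrophoresis, vs DMSO.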

Test [4] deals with Nuclear receptor subfamily 1 group I member 2 (Mus musculus) (UniProt O54915). Description: ATG_mPXR_XSP2: Attagene TRANS-FACTORIAL Multi-Species (XSP1) HepG2 Assay for mouse Pregnane X Receptor (PXR) (AID 2283831). The method, boiled down: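 HepG2 cells transiently transfected with GAL4-UAS reporter units expressing chimeric NR-GAL4 proteins; reporter mRNA measured 24 h after dosing by RT-PCR with 6-FAM labelling and capillary electrophoresis, gain of signal relative to DMSO.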

Test [5] deals with zebrafish Thyroid Hormone Receptor alpha (TRa), thraa (gene 30670) (UniProt Q98867). In words: ATG_zfTRa_XSP2: Attagene TRANS-FACTORIAL Multi-Species (XSP1) HepG2 Assay for zebrafish Thyroid Hormone Receptor alpha (TRa) (AID 2283832).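 Also: actives raise zebrafish TRa-Gal4 reporter transcript above DMSO baseline.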 The method, boiled down: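 Chimeric receptor-Gal4 activity was assessed in transfected human liver HepG2 cells 24 h after dosing, using reporter transcript levels detected by RT-PCR and capillary electrophoresis. DMSO served as baseline.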

The test system of test [6] is zebrafish Peroxisome Proliferator-activated Receptor gamma (PPARg), gene 557037. Description: ATG_zfPPARg_XSP2: Attagene TRANS-FACTORIAL Multi-Species (XSP2) HepG2 Assay for zebrafish Peroxisome Proliferator-activated Receptor gamma (PPARg) (AID 2283833).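 Also: actives increase reporter signal over DMSO so AC50 reflects activation.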 A digest of the protocol:
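HepG2 cells transiently transfected with GAL4-UAS reporter units expressing a zebrafish PPARg–GAL4 chimera; compound exposure 24 h. Reporter mRNA quantified by RT-PCR with fluorescent labelling and capillary electrophoresis; gain of signal fitted relative to DMSO baseline.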

Test [7] has as its system turtle Thyroid Hormone Receptor, alpha (TRa), gene 101949057. Description: ATG_trTRa_XSP2: Attagene TRANS-FACTORIAL Multi-Species (XSP1) HepG2 Assay for turtle Thyroid Hormone Receptor, alpha (TRa) (AID 2283834).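 Also: hits raise reporter mRNA over the DMSO baseline so AC50 marks activators.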 The method, boiled down: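 HepG2 cells transiently transfected with multiplexed GAL4-UAS reporter units expressing chimeric NR-Gal4 proteins were dosed for 24 hours. Reporter mRNA was quantified by RT-PCR with 6-FAM labelling and capillary electrophoresis, gain of signal scored against DMSO.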

The target of test [8] is zebrafish Thyroid Hormone Receptor beta (TRb), thrb (gene 30607) (UniProt Q9PVE4). Description: ATG_zfTRb_XSP2: Attagene TRANS-FACTORIAL Multi-Species (XSP1) HepG2 Assay for zebrafish Thyroid Hormone Receptor beta (TRb) (AID 2283836).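 As to AC50: potency for induction of reporter signal above DMSO so agonist direction.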 The method, boiled down:
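Fluorescence of labelled reporter cDNA fragments, separated by capillary electrophoresis, gives mRNA induction from exogenous NR-Gal4 chimeras in transiently transfected HepG2 cells after 24 h dosing; 3 nM 6-alpha-fluorotestosterone and 1.5 nM norgestrel included in the run.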

Test [9] can be described thus: ATG_XTT_Cytotoxicity_XSP2: Cytotoxicity Assessment in the Attagene TRANS-FACTORIAL Multi-Species (XSP2) HepG2 Assay (AID 2283837). A digest of the protocol: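 HepG2 cells, transiently transfected with multiple reporter constructs, exposed to chemical for 24 h. Cell number assessed with XTT fluorescence read-out; loss of signal fitted relative to DMSO.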
Test [10] deals with frog Thyroid hormone Receptor alpha (TRa), thra-a (gene 397942) (UniProt P15204). Description: ATG_frTRa_XSP2: Attagene TRANS-FACTORIAL Multi-Species (XSP2) HepG2 Assay for frog Thyroid hormone Receptor alpha (TRa) (AID 2283839).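 As to AC50: AC50 reflects induction of frog TRa-driven reporter mRNA above DMSO baseline.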 A digest of the protocol:
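HepG2 cells transiently transfected with multiplexed GAL4-UAS reporter units expressing chimeric frog TRα-Gal4; reporter mRNA read 24 h after dosing by RT-PCR, FAM-labelled primer extension, HpaI digest and capillary electrophoresis. Gain of signal fitted versus DMSO.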

For test [11], the system named is Sodium/Iodide Symporter (NIS), SLC5A5 (gene 6528). In words: CPHEA_Stoker_NIS_Inhibition_RAIU: CPHEA's Radioactive Iodide Uptake (RAIU) Assay for Sodium/Iodide Symporter (NIS) Inhibition, Stoker and Laws Labs (AID 2283841). A digest of the protocol:
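hNIS-HEK293T-EPA cells incubated 2 h at room temperature with compound (0.001–100 uM, 0.5% DMSO) and 329 pM final 125I in HBSS/10 mM HEPES, pH 7.4. Intracellular 125I counted; normalised to DMSO maximal uptake, triplicate, three biological replicates.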

Test [12] in a line: CPHEA_Stoker_NIS_Cytotoxicity: Cytotoxicity Assessment for CPHEA's Radioactive Iodide Uptake (RAIU) Assay for Sodium/Iodide Symporter (NIS) Inhibition, Stoker and Laws Labs (AID 2283897).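 As to AC50: active means loss of ATP signal versus DMSO meaning cytotoxicity.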 The method, boiled down:
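hNIS-HEK293T-EPA cells, human NIS expressed in HEK293T, treated 2 h with chemicals (0.001–100 uM, 0.5% final DMSO). ATP content read by CellTiter-Glo luminescence; loss of signal analysed relative to DMSO.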

Test [13] has as its target human Thyroid hormone Receptor beta (TRb), THRB (gene 7068) (UniProt P10828). Description: ATG_hTRb_XSP2: Attagene TRANS-FACTORIAL Multi-Species (XSP2) HepG2 Assay for human Thyroid hormone Receptor beta (TRb) (AID 2283840).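 Also: actives raise reporter mRNA so potency reflects agonist-like gain of signal.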 The method, boiled down:
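HepG2 cells were transiently transfected with GAL4-UAS multiplexed reporter units expressing chimeric NR-Gal4 proteins, dosed 24 h; reporter mRNA was quantified by RT-PCR, fluorescent labeling, HpaI digestion and capillary electrophoresis, fitted for gain of signal versus DMSO.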

For test [14], the target named is human Thyroid hormone Receptor alpha (TRa), THRA (gene 7067) (UniProt P10827). In words: ATG_hTRa_XSP2: Attagene TRANS-FACTORIAL Multi-Species (XSP2) HepG2 Assay for human Thyroid hormone Receptor alpha (TRa) (AID 2283838). A digest of the protocol:
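HepG2 cells transiently transfected with multiplexed GAL4-UAS reporter units and exogenous NR-GAL4 chimeras; 24 h chemical exposure with 3 nM 6-alpha-fluorotestosterone and 1.5 nM norgestrel present. Reporter mRNA measured by RT-PCR, FAM labelling, HpaI digestion, capillary electrophoresis; gain-of-signal versus DMSO.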

“And” between values parts separate entries of the source, which are not always exact repeats. Identical values can stand only once. Results filed as inconclusive are left out. Some structures have more than one record in an assay (separate samples or runs), and their calls can disagree. The source made the active and inactive calls. The calls were made as follows: active = hit-call score of the fitted dose curve at least 0.9, where 1 is the maximum; inconclusive = response in the unintended direction; inactive = score below 0.9.

Peroxisome proliferator-activated receptor gamma (Homo sapiens), sequence (P37231 whole entry, looked up, the tested form may be a part): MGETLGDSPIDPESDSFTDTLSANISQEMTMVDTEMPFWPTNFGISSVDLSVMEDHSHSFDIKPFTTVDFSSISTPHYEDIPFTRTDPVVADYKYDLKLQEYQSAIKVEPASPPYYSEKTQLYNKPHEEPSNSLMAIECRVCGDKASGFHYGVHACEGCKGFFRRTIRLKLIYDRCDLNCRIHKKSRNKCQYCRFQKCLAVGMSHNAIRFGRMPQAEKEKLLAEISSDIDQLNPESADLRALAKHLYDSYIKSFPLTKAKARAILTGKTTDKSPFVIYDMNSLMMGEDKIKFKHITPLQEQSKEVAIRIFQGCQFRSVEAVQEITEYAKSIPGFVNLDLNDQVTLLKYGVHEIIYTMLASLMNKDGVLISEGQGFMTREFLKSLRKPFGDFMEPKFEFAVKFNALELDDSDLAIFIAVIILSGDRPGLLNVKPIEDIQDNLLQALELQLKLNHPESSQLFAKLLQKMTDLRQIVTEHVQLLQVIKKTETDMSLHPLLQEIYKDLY
Nuclear receptor subfamily 1 group I member 2 (Mus musculus), sequence (O54915 whole entry, looked up, the tested form may be a part): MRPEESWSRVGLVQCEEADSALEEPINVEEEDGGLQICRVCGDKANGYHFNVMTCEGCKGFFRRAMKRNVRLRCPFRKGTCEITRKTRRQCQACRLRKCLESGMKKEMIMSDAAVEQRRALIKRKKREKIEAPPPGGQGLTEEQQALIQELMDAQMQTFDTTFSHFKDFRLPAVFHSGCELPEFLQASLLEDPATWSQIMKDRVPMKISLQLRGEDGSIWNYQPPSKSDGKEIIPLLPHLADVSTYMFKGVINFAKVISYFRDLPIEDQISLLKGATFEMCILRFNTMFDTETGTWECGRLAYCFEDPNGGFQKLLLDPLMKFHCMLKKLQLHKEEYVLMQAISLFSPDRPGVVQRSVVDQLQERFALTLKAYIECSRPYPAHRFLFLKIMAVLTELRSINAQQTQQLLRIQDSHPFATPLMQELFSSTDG
zebrafish Thyroid Hormone Receptor alpha (TRa), thraa (gene 30670), sequence (Q98867 whole entry, looked up, the tested form may be a part): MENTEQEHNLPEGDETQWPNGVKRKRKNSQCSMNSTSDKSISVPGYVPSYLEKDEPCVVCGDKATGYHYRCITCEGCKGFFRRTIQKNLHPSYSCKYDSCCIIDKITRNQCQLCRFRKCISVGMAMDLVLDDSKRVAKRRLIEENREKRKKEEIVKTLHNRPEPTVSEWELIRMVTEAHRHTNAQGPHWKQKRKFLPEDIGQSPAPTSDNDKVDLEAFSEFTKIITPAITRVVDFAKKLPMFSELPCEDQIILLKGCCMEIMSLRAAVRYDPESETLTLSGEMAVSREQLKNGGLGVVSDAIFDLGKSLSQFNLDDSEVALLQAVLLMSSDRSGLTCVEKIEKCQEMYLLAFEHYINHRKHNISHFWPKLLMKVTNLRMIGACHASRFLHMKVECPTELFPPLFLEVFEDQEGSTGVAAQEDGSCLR
mouse Peroxisome Proliferator-activated Receptor gamma (PPARg), Pparg (gene 19016), sequence (P37238 whole entry, looked up, the tested form may be a part): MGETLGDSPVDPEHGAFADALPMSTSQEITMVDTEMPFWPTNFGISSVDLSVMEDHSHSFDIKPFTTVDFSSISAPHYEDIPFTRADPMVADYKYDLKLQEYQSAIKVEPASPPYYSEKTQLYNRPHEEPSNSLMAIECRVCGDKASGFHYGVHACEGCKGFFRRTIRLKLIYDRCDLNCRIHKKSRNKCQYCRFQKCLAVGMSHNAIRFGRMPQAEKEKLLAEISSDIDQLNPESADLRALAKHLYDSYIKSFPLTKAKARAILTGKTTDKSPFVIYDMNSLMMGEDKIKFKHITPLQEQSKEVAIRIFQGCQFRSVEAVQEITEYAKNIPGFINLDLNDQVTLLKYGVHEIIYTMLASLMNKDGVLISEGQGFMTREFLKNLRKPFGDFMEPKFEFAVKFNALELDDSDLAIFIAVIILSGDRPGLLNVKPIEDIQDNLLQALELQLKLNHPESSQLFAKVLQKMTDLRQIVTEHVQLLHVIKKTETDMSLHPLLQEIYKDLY
human Thyroid hormone Receptor beta (TRb), THRB (gene 7068), sequence (P10828 whole entry, looked up, the tested form may be a part): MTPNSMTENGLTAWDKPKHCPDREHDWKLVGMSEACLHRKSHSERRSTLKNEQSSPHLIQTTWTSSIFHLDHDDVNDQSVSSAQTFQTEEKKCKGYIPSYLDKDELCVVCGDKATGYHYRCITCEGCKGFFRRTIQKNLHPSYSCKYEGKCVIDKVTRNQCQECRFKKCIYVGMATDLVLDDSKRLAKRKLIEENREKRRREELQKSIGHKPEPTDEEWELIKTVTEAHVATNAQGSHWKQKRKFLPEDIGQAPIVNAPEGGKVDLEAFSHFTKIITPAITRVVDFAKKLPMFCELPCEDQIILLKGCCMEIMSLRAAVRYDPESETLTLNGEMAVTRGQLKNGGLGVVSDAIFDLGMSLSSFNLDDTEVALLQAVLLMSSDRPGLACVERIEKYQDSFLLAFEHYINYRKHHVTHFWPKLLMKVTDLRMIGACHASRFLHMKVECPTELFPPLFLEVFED
zebrafish Thyroid Hormone Receptor beta (TRb), thrb (gene 30607), sequence (Q9PVE4 whole entry, looked up, the tested form may be a part): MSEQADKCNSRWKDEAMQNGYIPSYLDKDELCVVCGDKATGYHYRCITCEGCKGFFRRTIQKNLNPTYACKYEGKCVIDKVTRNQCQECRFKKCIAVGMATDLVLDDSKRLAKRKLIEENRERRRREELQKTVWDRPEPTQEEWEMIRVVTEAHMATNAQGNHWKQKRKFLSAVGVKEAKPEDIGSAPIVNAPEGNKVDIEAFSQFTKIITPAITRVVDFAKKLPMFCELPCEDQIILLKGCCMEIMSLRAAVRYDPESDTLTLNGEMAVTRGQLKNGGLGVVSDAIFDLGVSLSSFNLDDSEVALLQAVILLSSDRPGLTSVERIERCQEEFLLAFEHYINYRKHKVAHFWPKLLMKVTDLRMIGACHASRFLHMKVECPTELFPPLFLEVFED
frog Thyroid hormone Receptor alpha (TRa), thra-a (gene 397942), sequence (P15204 whole entry, looked up, the tested form may be a part): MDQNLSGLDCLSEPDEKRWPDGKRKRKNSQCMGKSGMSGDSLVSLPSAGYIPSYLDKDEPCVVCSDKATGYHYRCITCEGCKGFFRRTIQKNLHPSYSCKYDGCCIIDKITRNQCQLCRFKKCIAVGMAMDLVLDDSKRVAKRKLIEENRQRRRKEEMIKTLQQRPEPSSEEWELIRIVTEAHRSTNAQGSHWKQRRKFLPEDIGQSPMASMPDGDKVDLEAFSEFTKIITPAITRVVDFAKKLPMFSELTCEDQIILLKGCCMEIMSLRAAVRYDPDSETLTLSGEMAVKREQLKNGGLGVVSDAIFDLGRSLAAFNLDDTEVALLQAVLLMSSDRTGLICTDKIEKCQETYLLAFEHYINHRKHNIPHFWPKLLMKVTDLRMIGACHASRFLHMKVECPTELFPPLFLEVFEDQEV
human Thyroid hormone Receptor alpha (TRa), THRA (gene 7067), sequence (P10827 whole entry, looked up, the tested form may be a part): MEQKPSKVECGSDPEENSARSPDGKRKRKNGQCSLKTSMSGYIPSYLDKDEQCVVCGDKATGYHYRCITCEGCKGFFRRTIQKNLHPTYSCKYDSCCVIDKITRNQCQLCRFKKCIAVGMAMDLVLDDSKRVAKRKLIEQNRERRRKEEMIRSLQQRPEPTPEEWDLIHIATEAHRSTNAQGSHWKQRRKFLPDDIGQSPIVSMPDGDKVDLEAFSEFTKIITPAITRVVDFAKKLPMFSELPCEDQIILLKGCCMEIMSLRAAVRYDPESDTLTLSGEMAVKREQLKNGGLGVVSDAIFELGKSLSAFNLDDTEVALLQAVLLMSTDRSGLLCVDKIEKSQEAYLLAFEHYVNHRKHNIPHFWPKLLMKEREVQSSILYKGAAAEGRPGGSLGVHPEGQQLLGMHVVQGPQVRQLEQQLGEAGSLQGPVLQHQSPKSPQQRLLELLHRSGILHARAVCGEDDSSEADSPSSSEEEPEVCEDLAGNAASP

Take `N[C@@H](Cc1cc(I)c(Oc2ccc(O)c(I)c2)c(I)c1)C(=O)O`: the AC50 in test [1] was 4.9 µM (active); in test [2], 6.33 µM (active); in test [3] it was 3.89 µM (active); in [4] it was 22.7 µM (active); in [5], 0.534 nM (active) and 449 nM (active); in test [7] it was 0.636 nM (active) and 73.3 nM (active). Also, the AC50 in test [8] was 0.339 nM (active) and 77 nM (active); in [10], 0.185 nM (active) and 197 nM (active). The compound was called inactive in test [1], in test [2], in [3], in test [6], in [9] and in [11]. Moreover, in [12], the outcome was inactive.

As for `CSC(=O)c1cccc2nnsc12`, the result in [1], in test [2], in [3], in [4], in test [7] and in test [8] was inactive. The result in test [13], in test [11] and in test [12] was inactive. In addition, the values for the AC50 in test [2] and in test [3] were 51.7 µM (active) and 20.5 µM (active), respectively.

Regarding `CCCN(CCC)c1c([N+](=O)[O-])cc(C(F)(F)F)c(N)c1[N+](=O)[O-]`, the AC50 was 31.8 µM (active) in test [11] and 47.8 µM (active) in test [12].

Turning to `CCN(Cc1c(F)cccc1Cl)c1c([N+](=O)[O-])cc(C(F)(F)F)cc1[N+](=O)[O-]`, the AC50 in [1] was 10.1 µM (active) and 2.8 µM (active); in test [4], 284 nM (active) and 656 nM (active). For the same compound, the compound was called inactive in [2], in test [3], in [5], in test [6], in test [7] and in test [8]. Also, the call in test [9], in [14], in test [10], in test [13], in test [11] and in test [12] was inactive.

In the case of `CC(C)(c1ccc(O)cc1)c1ccc(O)cc1`, the call in test [1], in test [2], in test [3], in [6], in test [7] and in test [8] was inactive. Moreover, the outcome in test [10], in test [13], in test [11] and in test [12] was inactive. The AC50 in test [5] is 12.7 µM (active).
